# Test results from ChEMBL document CHEMBL4513146, “CO-ADD screening of Karazin Kharkiv National University (Ukraine) compounds”.
# Potency and affinity values are given separately.
# Assays:
# Klebsiella pneumoniae = conditions: Concentration 32 ug.mL-1;; ASSAY_TEST Inhibition of Bacterial Growth; detection method Absorption (OD600); MEDIA CAMHB; plate type 384well; NBS; CORNING #3640; time 18 hr
# Candida albicans = conditions: Concentration 32 ug.mL-1; ASSAY_TEST Inhibition of Fungal Growth; detection method Absorption (OD530)
# Cryptococcus neoformans = conditions: Concentration 32 ug.mL-1; ASSAY_TEST Inhibition of Fungal Growth; detection method Resazurin; Absorption (OD600-OD570); plate type 384well; NBS; CORNING #3640
Compound,Inhibition (Klebsiella pneumoniae) [%],Inhibition (Candida albicans) [%],Inhibition (Cryptococcus neoformans) [%]
CCOc1ccc(-n2ccn3c(SCC(=O)Nc4ccc(C)c(C)c4)nnc3c2=O)cc1,-8.39,2.77,-12.45
CC(=O)c1ccc(NC(=O)Cn2nc3ccc(-c4ccc(C)cc4)nn3c2=O)cc1,11.92,4.12,-11.07
CCc1nnc2c(SCC(=O)Nc3ccccc3Br)nc3ccccc3n12,11.72,2.39,-22.99
O=c1c2sccc2n2c(SCc3cccc(C(F)(F)F)c3)nnc2n1Cc1cccs1,1.3,16.7,-17.87
COc1ccc(-c2cc3c4nnc(SCC(=O)Nc5ccc(C)c(F)c5)n4ccn3n2)cc1,1.13,19.06,-5.86
Cc1cccc(NC(=O)Cn2c(=O)c3nnc(C(C)C)n3c3ccccc32)c1,2.46,0.3,-17.48
Cc1ccc(NC(=O)Cn2nc3c(N4CCOCC4)nc4ccccc4n3c2=O)cc1C,11.25,-0.6,-25.03
COc1ccc(CCn2c(=O)c3sccc3n3c(=O)n(CC(=O)c4ccccc4)nc23)cc1OC,16.06,0.73,-38.41
O=C(Cn1nc2c(N3CCOCC3)nccn2c1=O)Nc1cccc(C(F)(F)F)c1,0.9,5.11,-4.42
O=C(Cn1nc2ccc(-c3ccccc3)nn2c1=O)NC1CCCCC1,16.29,0.48,-16.53
CCOc1ccc(NC(=O)Cn2nc3c(Sc4ccccc4)nccn3c2=O)cc1,8.21,7.49,-21.93
CCc1nnc2c(SCC(=O)Nc3cc(Cl)ccc3C)nc3ccccc3n12,15.39,3.09,-9.04
Cn1c(=O)c2ccc(C(=O)NC3CCCC3)cc2n2c(SCC(=O)Nc3cc(F)ccc3F)nnc12,7.15,0.81,-19.18
O=C(Cn1nc2ccc(SCc3ccc(Cl)cc3)nn2c1=O)Nc1ccccc1C(F)(F)F,7.36,1.76,-11.3
O=C(CCc1nnc2ccc(-c3ccc(Cl)cc3)nn12)NCc1ccc(F)cc1Cl,20.9,0.76,-15.23
O=C(Cn1nc2c(SCc3ccccc3)nccn2c1=O)NCc1ccc(Cl)cc1,-3.05,1.33,-17.24
Cc1cc2nn(CC(=O)Nc3ccc(F)cc3F)c(=O)n2c(Nc2ccc(F)c(C)c2)n1,11.68,11.92,-8.52
O=C(CSc1nnc2c(=O)n(-c3cccc(F)c3)ccn12)c1ccc(F)cc1,9.88,4,-7.94
O=C(CSc1nnc2c(=O)n(-c3ccccc3)ccn12)Nc1ccc(Br)cc1,9.81,2.41,-15.78
CCc1cccc(NC(=O)Cn2nc3ccc(SC4CCCCC4)nn3c2=O)c1,16.99,2.91,-22.11
CN(C(=O)Cn1nc2n(Cc3cccs3)c(=O)c3sccc3n2c1=O)c1ccccc1,-2.89,0.01,-9.21

Compound,Inhibition (Klebsiella pneumoniae) [%],Inhibition (Candida albicans) [%],Inhibition (Cryptococcus neoformans) [%]
N#CCn1nc2n(Cc3ccccc3)c(=O)c3ccccc3n2c1=O,8.96,-1.85,-7.48
Cc1ccc(NC(=O)Cn2nc3ccc(SC4CCCCC4)nn3c2=O)c(Cl)c1,12.19,5.14,-13.64
O=C(Cn1nc2ccc(Sc3cccc(F)c3)nn2c1=O)NCc1ccc(Cl)cc1,0.3,1.92,-3.51
COc1ccccc1N1CCN(C(=O)Cn2nc3ccc(-c4ccc(C)c(C)c4)nn3c2=O)CC1,9.25,-0.19,-3.44
CCOc1ccc(-n2ccn3c(SCC(=O)NCc4ccc(Cl)cc4)nnc3c2=O)cc1,11.7,0.49,-7.68
Cc1cccc(NC(=O)Cn2nc3c4cc(-c5ccc(Cl)cc5)nn4ccn3c2=O)c1,1.22,16.29,-21.44
COc1cc(OC)c(NC(=O)Cn2nc3c(Sc4ccc(C)cc4C)nccn3c2=O)cc1Cl,6.06,4,-14.9
CCc1nnc2c(SCC(=O)Nc3cccc(Br)c3)nc3ccccc3n12,4.36,4.07,-27.47
Cc1ccc(NC(=O)Cn2nc3c4c5c(sc4ncn3c2=O)CCCC5)cc1C,7.59,3.92,-29.29
COc1cccc(-n2ccn3c(SCC(=O)c4c(C)[nH]c5ccccc45)nnc3c2=O)c1,9.67,3.81,-9.48
CC(C)c1ccc(N(Cc2ccc(Cl)cc2)S(=O)(=O)c2cccn3cnnc23)cc1,9.01,2.08,-6.18
CCOC(=O)c1ccc(NC(=O)Cn2nc3c4cc(-c5ccc(C)cc5)nn4ccn3c2=O)cc1,-1.86,7.19,-28.56
CC(C)Cc1ccc(S(=O)(=O)Nc2ccc3nncn3n2)cc1,8.3,1.38,-3.84
COc1cc(Cl)c(C)cc1NC(=O)Cn1nc2ccc(SC(C)(C)C)nn2c1=O,11.93,3.05,-11.08
Cc1cc(C)cc(NC(=O)Cn2nc3c(Sc4cccc(C)c4)nc4ccccc4n3c2=O)c1,5.29,1.16,-15.02
Cc1ccc(-n2ccn3c(=O)n(Cc4cccc(Cl)c4)nc3c2=O)cc1C,2.85,1.08,-13.91
Cc1ccc(Cn2c(=O)c3ccc(C(=O)NC4CCCC4)cc3n3c(=O)n(CC#N)nc23)cc1,8.48,2.86,-4.65
Cc1nnc2c(=O)n(CC(=O)Nc3ccc(F)cc3)c3ccccc3n12,10.46,0.41,-6.03
Cc1cccc(C)c1NC(=O)Cn1nc2c3cc(-c4ccc(Cl)cc4)nn3ccn2c1=O,6.6,-0.5,-16.41
CCOc1ccc(N(Cc2cccc(F)c2)S(=O)(=O)c2ccc3nncn3c2)cc1,6.73,1.76,-4.27
COc1ccc(CNC(=O)Cn2nc3c(N4CC(C)CC(C)C4)nccn3c2=O)cc1 (stereo not drawn),-3.24,4.41,-8.27

Compound,Inhibition (Klebsiella pneumoniae) [%],Inhibition (Candida albicans) [%],Inhibition (Cryptococcus neoformans) [%]
Cc1ccc(NC(=O)Cn2nc3c(SC4CCCCC4)nccn3c2=O)cc1,5.75,-2.16,-28.82
COc1ccc(C)cc1NC(=O)Cn1nc2c3cc(-c4ccc(Cl)cc4)nn3ccn2c1=O,15.75,-1.06,-27.09
O=C(CSc1nnc2c(=O)n(-c3ccccc3)ccn12)Nc1ccc(F)cc1F,1.13,1.82,-4.59
CN(C(=O)Cn1nc2n(Cc3ccco3)c(=O)c3sccc3n2c1=O)c1ccccc1,-0.68,2.07,-9.74
CC(C)CCNC(=O)Cn1nc2n(Cc3ccco3)c(=O)c3sccc3n2c1=O,8.27,3.16,-8.69
Cc1cc2nn(CC(=O)N3CCCc4ccccc43)c(=O)n2c(Nc2ccc(F)cc2)n1,10.84,1.07,-3.85
O=C(Cn1nc2ccc(Sc3cccc(F)c3)nn2c1=O)Nc1ccc2c(c1)OCCO2,12.38,-0.05,-8.22
CCOC(=O)c1ccccc1NC(=O)Cn1nc2c(Oc3ccc(C)cc3)nccn2c1=O,-8.56,4.6,-10.52
CCCCc1ccc(NC(=O)Cn2nc3c(Sc4ccccc4)nccn3c2=O)cc1,5.15,28.09,-10.74
C=Cc1ccc(CN(c2cccc(Cl)c2)S(=O)(=O)c2cccn3c(C)nnc23)cc1,6.94,1.33,-16.09
CCOC(=O)c1ccc(NC(=O)Cn2nc3ccc(C(=O)Nc4cccc(C)c4)cn3c2=O)cc1,6.83,1.34,-36.79
COCCCNC(=O)CSc1nnc2c(=O)n(Cc3ccc(F)cc3)ccn12,13.69,2.6,-25.66
Cc1nnc2c(S(=O)(=O)N(Cc3ccccc3F)c3cc(F)cc(F)c3)cccn12,1.21,0.25,-4.37
Cc1cccc(CN(c2ccccc2)S(=O)(=O)c2cccn3c(C)nnc23)c1,4.77,-0.3,-6.4
CCOc1cccc(CNC(=O)CCc2nnc3ccc(-c4ccc(C)cc4)nn23)c1,8.62,2,-6.55
O=C(Cn1nc2c(N3CCOCC3)nccn2c1=O)Nc1cc(C(F)(F)F)ccc1Cl,12.08,2.84,-4.39
O=S(=O)(c1cccn2cnnc12)N(Cc1ccc(F)cc1)c1ccc(F)c(F)c1,4.99,2.27,-6.23
COc1ccc(C)cc1NC(=O)Cn1nc2cc(C)nc(Nc3ccc(F)cc3)n2c1=O,2.21,2.84,-7.79
O=C(Cn1nc2ccc(SCc3ccc(Cl)cc3)nn2c1=O)NCc1ccc2c(c1)OCO2,-1.27,13.27,-15.83
